Test results from PubChem BioAssay AID1822 (The Scripps Research Institute Molecular Screening Center, 2009).
About 3,500 (1.2%) of roughly 290,000 compounds were called active. This is one part of a sample in which actives are shown more often than they occur. Values without a mark were called inactive.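 Rule for the calls: active = inhibition above the campaign mean inhibition over all tested compounds plus 3 SD (cut at about 28% in these data); inactive = the rest.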

tested on: M18 aspartyl aminopeptidase (Plasmodium falciparum 3D7); test: PfM18AAP inhibitors, malaria aminopeptidase, primary screen, biochemical, QFRET, recombinant enzyme (AID 1822); conditions: H-Glu-NHMec fluorogenic cleavage, at 7.35 µM, active compounds read high;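 note: 0% = plate median of test compound wells and 100% = 2 mM ZnCl2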

Compound | inhibition
CN(C)[C@@H]1C(=O)C(C(N)=O)=C(O)[C@@]2(O)C(=O)C3=C(O)c4c(O)ccc(Cl)c4[C@@H](O)[C@H]3C[C@@H]12 | 37% (active)
O=C(NC(=S)Nc1ccc(S(=O)(=O)N2CCOCC2)cc1)c1ccccc1[N+](=O)[O-] | 2.44%
COc1ccccc1CCNC(=O)C1CCN(C(=O)/C=C/c2ccccc2)CC1 | -9.1%
COc1cccc(-n2c(N)cc(=O)nc2SCC(=O)Nc2cc(C)on2)c1 | -2.14%
Cc1cc(NC(=O)CSc2nnc(-c3ccc(Cl)s3)o2)no1 | 21.4%
Cc1ccc(Cn2c(SCC(=O)N/N=C/c3ccccc3OCC(=O)O)nc3ccccc32)cc1 | 5.43%
Cc1ncc(CC(=O)n2cc(C(=O)c3cc(Cl)ccc3O)cn2)s1 | 29.3% (active)
CCOc1ccccc1N1CCN(C(=S)Nc2ccc(S(N)(=O)=O)cc2)CC1 | 9.49%
Nc1ccccc1SC(C[N+](=O)[O-])c1ccccc1 (stereo unspecified) | 14.1%
CCOC(=O)N1CCN(S(=O)(=O)c2ccc(Br)cc2)CC1 | -5.88%
Cc1cccc(N2CCN(C(=O)CCS(=O)(=O)c3ccc4c(c3)NC(=O)C(C)S4)CC2)c1C (stereo unspecified) | -6.34%
COC(=O)[C@@H]1CCCN1C(=O)c1cc(COc2cccc3cccnc23)on1 | 3.55%
Cc1ccnc(NC(=O)C2CCN(S(=O)(=O)c3c(C)c(C)cc(C)c3C)CC2)c1 | 3.42%
Cc1ccc(S(=O)(=O)N/N=C\c2cc3c(cc2[N+](=O)[O-])OCO3)cc1 | 51.5% (active)
C/C(Cc1ccccc1)=N\NC(=O)CNC(=O)c1ccccc1Cl | 6.33%
Cc1cc(C)nc(-n2nc(C)cc2NC(=O)c2ccc(Br)o2)n1 | -3.58%
O=S(=O)(c1ccc(Cl)cc1)N1CCCN(c2ccc(C(F)(F)F)cn2)CC1 | -1.37%
O=C1C=CC(=O)N1c1ccc(N2CCCCC2)cc1 | 35.3% (active)
CC1CCN(C(=O)/C(=C\c2ccccc2)NC(=O)c2ccccc2)CC1 | -0.48%
COc1c(O)ccc2c1CN1CCc3cc4c(cc3C1C2)OCO4 (stereo unspecified) | 42.2% (active)
Cc1nc2ccccc2nc1N/N=C/c1ccc(O)cc1O | 31.6% (active)
O=C(Nn1c(-c2ccccc2)nc2ccccc2c1=O)c1ccc([N+](=O)[O-])cc1 | -0.32%
O=C(Nc1cccc([N+](=O)[O-])c1)Nn1cnnc1 | 77.4% (active)
O=S(=O)(c1ccc(Br)cc1)c1nc(-c2ccccc2)oc1N1CCOCC1 | -11.7%

Compound | inhibition
N#Cc1ccccc1-n1c(N)c(C(=O)N2CCCC2)sc1=S | 29.2% (active)
Cc1nc2sc(C(c3ccco3)N3CCC4(CC3)OCCO4)c(O)n2n1 (stereo unspecified) | 0.84%
CC(C)C(=O)Nc1nnc(SCC(=O)N2C(C)CCCC2C)s1 (stereo unspecified) | -5.69%
O=S(=O)(NC1CC1)c1ccc(F)c(F)c1 | -0.16%
O=C(O)c1ccccc1-c1ccccc1C(=O)NCCc1ccccc1 | 0.27%
CCOc1ccc(/C=N\NC(=O)c2c(C)nc3cc(C)ccn23)cc1 | -0.74%
O=C(NC1CCCC1)C(c1ccc(Cl)cc1)N(C(=O)c1csnn1)C1CC1 (stereo unspecified) | -2%
CSc1nnc(NC(=O)c2nc(S(=O)(=O)Cc3ccc(C)cc3)ncc2Cl)s1 | -15.5%
CC(=O)c1cccc(NC(=O)C2COc3ccccc3O2)c1 (stereo unspecified) | -8.5%
Cc1onc(C(=O)NN)c1-c1csc(COc2ccccc2)n1 | -8.62%
O=C(Nc1ccc(F)cc1)c1ccc(S(=O)(=O)NCc2cccnc2)cc1 | 1.68%
O=C(Nc1ccc(C(=O)N2CCOCC2)cc1)Nc1cccc(C(F)(F)F)c1 | -2.75%
Cc1ccc(CCC(=O)Nc2ncc(Cc3cc(Cl)ccc3Cl)s2)o1 | -7.4%
Cc1cccn2c(=O)c3cc(C(=O)NCC4CCCO4)c(=N)n(Cc4ccc(F)cc4)c3nc12 (stereo unspecified) | 5.3%
O=C(Nc1ccc(C(=O)NCc2ccccc2Cl)cc1)C1=CSCCO1 | 2.51%
O=C(Nc1cccc([N+](=O)[O-])c1)Nc1ccc(Cl)cn1 | -7.59%
CNC(=O)/C(C#N)=C/c1c(F)cccc1Cl | -1.65%
Cc1[nH]c(C)c(S(=O)(=O)N2CCN(c3cccc(C(F)(F)F)c3)CC2)c1C(=O)N1CCCCC1 | 3.83%
COc1cccc(OCc2nnc3n2N=C(c2ccccc2)C(CC(=O)O)S3)c1 (stereo unspecified) | 3.81%
O=C(CSc1ncn[nH]1)NCc1ccc2c(c1)OCO2 | 5.91%
CCc1ccc(-c2cc3c(=O)n(CC(=O)NCCCN4CCN(Cc5ccccc5)CC4)nc(C)n3n2)cc1 | -0.45%
COc1ccccc1NC(=O)c1ccc(N2CC3CC(C2)c2cccc(=O)n2C3)c(NC(=O)c2cccnc2)c1 (stereo unspecified) | 29.5% (active)
O=C(c1ccc[nH]c1=S)N1CCN(S(=O)(=O)c2ccc(Br)cc2Cl)CC1 | 29.6% (active)
CCC(CC)c1nnc(NC(=O)C2CCN(C(=O)c3ccco3)CC2)s1 | 31.2% (active)

Compound | inhibition
c1ccc(-c2ccc3c(c2)NC(C2Nc4cc(-c5ccccc5)ccc4O2)O3)cc1 (stereo unspecified) | 42.1% (active)
CN(CCC1CCOCC1)C(=O)CC1C(=O)NCCN1Cc1cccc(F)c1 (stereo unspecified) | 6.55%
CC(C)Cn1c(N2CCN(C(=O)/C=C/c3ccccc3)CC2)nc2ccccc21 | 2%
CCOC(=O)C1CCN(c2c(Nc3cc(C)cc(C)c3)c(=O)c2=O)CC1 | -6.21%
Oc1c(C(c2ccco2)N2CCC3(CC2)OCCO3)sc2ncnn12 (stereo unspecified) | 35.8% (active)
COC(=O)/C=C\C(=O)Nc1cccc([N+](=O)[O-])c1 | -7.77%
CCOc1cccc(/C=N/N2C(=O)CSC2=S)c1O | 38.7% (active)
COc1ccc(C(=O)N2CCCN(C)CC2)c(OC)c1 | -1.62%
O=C(CCn1nnc2ccccc21)OCC(=O)c1ccc([N+](=O)[O-])cc1 | 21.8%
O=C(Oc1ccc(Br)cc1C(=S)N1CCOCC1)c1cccc([N+](=O)[O-])c1 | 36.5% (active)
OCCN1CCN(c2nnc(-c3ccccc3)c3ccccc23)CC1 | 4.34%
COc1cccc(CN2CCN(Cc3ccc4cccc(F)c4n3)CC2CCO)c1 (stereo unspecified) | 2.05%
Oc1ccc(/C=N/Nc2nc(-c3ccccc3F)nc3ccccc23)c(O)c1 | 18%
O=C(N/N=C/c1ccc(OC(=O)c2ccccc2Cl)cc1)c1ccc(O)cc1 | 8.47%
OCCNc1nc2ccccc2n1-c1ncnc2sc3c(c12)CCC3 | -6.82%
Brc1cc(/C=N/n2cnnc2)oc1Br | 13.5%
CCCc1cc(=O)oc2c(C)c(OCC(=O)N3CCC(C(=O)O)CC3)ccc12 | 5.91%
CC(C)(C)SCCSC1=CC(=O)CC(c2ccccc2)C1 (stereo unspecified) | -7.92%
Cc1nnc(N/N=C/c2ccccn2)[nH]c1=O | 8.17%
C=CCC1(CC=C)CCCN1C(=O)c1cc(COc2ccc(-n3cncn3)cc2)on1 | -14.1%
COc1ccc(/C(O)=C2\C(=O)C(=O)N(Cc3ccco3)C2c2ccc(OC)cc2OC)cc1 (stereo unspecified) | 8.22%
Cc1cc(N/N=C/c2ccccc2F)c2ccccc2n1 | 3.64%
Cc1cc(NC(=O)CCC(=O)N(CC(=O)NC2CCCC2)c2ccc(F)cc2)no1 | 1.92%
COc1ccc(NC(=O)C2CCN(S(=O)(=O)c3ccc4[nH]c(=O)oc4c3)CC2)c(OC)c1 | 2.9%

Compound | inhibition
C/C(CC1CC(C)(C)OC1=O)=N/Nc1nc(-c2ccccc2)cs1 (stereo unspecified) | 6.59%
Cc1cc(NC(=O)CCC(=O)N(CC(=O)NCC2CCCO2)c2ccccc2)no1 (stereo unspecified) | -2.56%
O=C(Nc1ccccc1Cl)Nc1cccc2cccnc12 | 6.47%
O=C(CN1CCN(c2ccc(O)cc2)CC1)Nc1cc(S(=O)(=O)N2CCOCC2)ccc1Cl | 30.2% (active)
CCCCN(CCCC)CCNC(=O)CN1C(=O)COc2ccc(S(=O)(=O)N3CCOCC3)cc21 | 7.53%
COc1ccc(C(=O)NC2CC2)cc1OC1CCN(C/C=C/c2ccccc2)CC1 | -7.74%
CC1Cc2cc(/C(O)=C3\C(=O)C(=O)N(Cc4cccnc4)C3c3ccccc3F)ccc2O1 (stereo unspecified) | 7.22%
Cc1ccccc1OCCOc1ccc([N+](=O)[O-])cc1/C=N/n1cnnc1 | 6.71%
N#CCC(=O)N/N=C/c1ccc(SCC(=O)Nc2ccccc2)o1 | 34.6% (active)
O=C(C[n+]1ccc2c(c1)nnn2-c1ccccc1)c1ccc(Cl)cc1 | 0%
Cc1ccc(S(=O)(=O)CC(=O)NC(C)c2ccccc2)cc1 (stereo unspecified) | -6.39%
O=C(CO/N=C/c1ccccc1O)NNC(=O)c1ccccc1Cl | 43.1% (active)
Cc1cc(N2CCOCC2)nc(-c2ccc(Br)cc2)n1 | -2.46%
Clc1ccc(Cc2nn3c(-c4ccncc4)nnc3s2)cc1 | 8.22%
O=C(O)CC(CC(=O)N1CCOCC1)c1ccccc1 (stereo unspecified) | -1.93%
COc1cc(CC(=O)N2CCC(n3nccc3NC(=O)C3CC3)CC2)cc(OC)c1OC | 1.44%
CCOC(=O)c1cc(Sc2ccccc2N)cc(C(=O)OCC)n1 | 10.8%
C/C(=N\Nc1cccc(C(=O)O)c1)c1ccc2c(c1)Nc1ccccc1S2 | 28.6% (active)
CCOC(=O)C(CC)/C(C)=N\NC(=O)c1cccc(C)c1 (stereo unspecified) | -12.1%
Cc1cc(F)ccc1NC(=S)NCCc1ccccc1 | -8.4%
N#Cc1c(-c2ccccc2)nc(SCc2cccc(C(F)(F)F)c2)[nH]c1=O | 0.63%
Fc1cc(F)c2nc(Nc3nc4c(F)cccc4s3)sc2c1 | -6.75%
Fc1ccccc1COc1cccc2cccnc12 | -17.2%
COc1ccccc1NC(=O)c1ccc2nc(N3C(=O)CCC3=O)sc2c1 | -4.36%
